Rows were chosen to be rich in hits. Some 13% of all compounds tested hit in one or more screens of this group.
LASV entry inh – blocks Lassa virus binding to or entry into cells. Lassa virus pseudotype entry inhibition, cell reporter. Potency, µM (doses to about 37.9 µM), hits mostly inhibitors. 1.2% of 300,000 active. AID 540256; calls by dose curve; tested in HEK293 cells; note: nearly all actives have a fitted effect of over 50% in size
CHX counter – affects cycloheximide protein synthesis inhibition readout, counter-screen. cell reporter, cycloheximide protein synthesis inhibition counterscreen. max response, %. 12% of 300,000 active; in the data active = max response mostly above about 13%, no sharp cut-off; inactive = mostly below about 14%; note: read at 38.3 µM for the half of the compounds with a filed dose
FMDV antiviral – blocks foot and mouth disease virus. FMDV antiviral cell-based qHTS. AID 1159524. Potency, µM (highest dose often 57.9 µM), most hits filed as inhibitors. 1.2% of 410,000 active; calls by dose curve; tested in HEK293T cells; note: read-out not given here; nearly all actives have a fitted effect of over 45% in size
Marburg entry inh – blocks Marburg virus binding to or entry into cells | AID 540276 | 1.8% of 300,000 active | Marburg virus pseudotyped entry inhibition, cell reporter | Potency, µM (titrated, usually from 37.8 µM), hits mostly inhibitors; calls by dose curve; tested in HEK293 cells
Shiga toxin inh – blocks Shiga toxin action in Vero cells. 9.2% of 290,000 active. inhibition, % at 38.7 µM. Vero cells, Shiga toxin protein synthesis inhibition reporter. AID 2315; in the data active = inhibition mostly above about 28%, no sharp cut-off; inactive = mostly below about 43%
HCV inhibitor – HCV inhibition. Huh7.5.1 HCVcc-Cre infection, luciferase reporter, 44 h. Potency, µM (doses to about 41.8 µM), usual class: inhibitors. 3.4% of 340,000 active. AID 651820; active = well fitted inhibition curve with a large enough effect; inconclusive = small, poorly fitted or top-dose-only effect, or another doubt; inactive = no such curve, though single readings can be large or run the other way
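1,000 cells/well; 4 h culture; + compound; + HCVcc-Cre (~0.5 moi); 44 h; luciferase substrate, RT 15 min; read 15 sec.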
A number is an active result.

Screening CCOC(=O)c1c(C)n(-c2ccccc2)c2ccc(OCCN(C)C)cc12 returned LASV entry inh inconclusive, CHX counter inactive, FMDV antiviral inactive, Marburg entry inh inconclusive, Shiga toxin inh inactive and HCV inhibitor 15.8µM.
Screening COc1cc(CNC2CCCC2)cc(Cl)c1OCc1ccccc1Cl returned LASV entry inh inconclusive, CHX counter inactive, FMDV antiviral inconclusive, Marburg entry inh 10µM, Shiga toxin inh inactive and HCV inhibitor inconclusive.
O=C(O)c1ccccc1C(=O)c1ccc(N2CCCC2)c([N+](=O)[O-])c1 was read as LASV entry inh inactive, CHX counter inactive, FMDV antiviral inactive, Marburg entry inh inactive, Shiga toxin inh inactive and HCV inhibitor inactive.
O=C(Nc1ccc2ccccc2c1)c1ccccc1O was read as LASV entry inh inconclusive, CHX counter 23, FMDV antiviral inactive, Marburg entry inh 2.5µM, Shiga toxin inh 36 and HCV inhibitor inconclusive.
For C/C(=N\NC(=O)c1cccs1)c1ccc2c(c1)OCO2 the results were LASV entry inh inactive, CHX counter 64, FMDV antiviral inactive, Marburg entry inh inconclusive, Shiga toxin inh 117 and HCV inhibitor inactive.
CCOc1cc(C(=O)N2CCC(c3ccncc3)CC2)cc(OCC)c1OCC was read as LASV entry inh inactive and FMDV antiviral inactive.
`Cc1ccc(/C=C/c2nc3ccccc3c(=O)[nH]2)cc1` gave CHX counter 54, FMDV antiviral 16µM, Shiga toxin inh 71 and HCV inhibitor inactive.
Cc1nc2ccccc2c2oc(C(=O)Nc3ccc(C(C)C)cc3)cc12 was read as CHX counter inactive, FMDV antiviral inconclusive, Shiga toxin inh inactive and HCV inhibitor inconclusive.
For COc1ccccc1NC(=O)n1ncc2c(C)cccc21 the results were LASV entry inh inactive, FMDV antiviral inactive and Marburg entry inh inconclusive.
`O=[N+]([O-])c1cccc(-c2nc(-c3ccccn3)no2)c1` gave CHX counter 45.6, FMDV antiviral inactive, Shiga toxin inh 71.8 and HCV inhibitor inactive.
`CN1/C(=C/C(=O)c2cccs2)Sc2ccccc21` gave CHX counter 43.5, Marburg entry inh inactive and Shiga toxin inh inactive.
For Fc1ccc(NCc2ccccc2-c2nnc(-c3ccccc3Cl)o2)cc1 the results were LASV entry inh inactive, FMDV antiviral inactive and Marburg entry inh inactive.
Screening Cc1nc2ccccc2c2oc(C(=O)NCCN3CCCCC3C)cc12 (stereo unspecified) returned LASV entry inh inactive, CHX counter inactive, FMDV antiviral inactive, Marburg entry inh 20.6µM, Shiga toxin inh inactive and HCV inhibitor inconclusive.
Screening CCN(CC)S(=O)(=O)c1ccc(-c2cn3cc(Cl)ccc3n2)cc1 returned LASV entry inh inactive, CHX counter inactive, FMDV antiviral inactive, Marburg entry inh inconclusive, Shiga toxin inh inactive and HCV inhibitor inactive.
Cc1nn2c(=O)c(NC(=O)c3ccc(Cl)cc3)cnc2s1 was read as LASV entry inh inactive, CHX counter 35.9, FMDV antiviral inactive, Marburg entry inh inconclusive, Shiga toxin inh 52.3 and HCV inhibitor inactive.
CN(C(=O)Cn1c(Cl)nc2c1c(=O)n(C)c(=O)n2C)C1CCS(=O)(=O)C1 (stereo unspecified) was read as LASV entry inh inactive, FMDV antiviral inactive, Marburg entry inh inconclusive and HCV inhibitor inactive.
Screening OCc1cn(-c2ccccc2)nn1 returned LASV entry inh inactive, CHX counter inactive, FMDV antiviral inactive, Marburg entry inh inactive, Shiga toxin inh inactive and HCV inhibitor inactive.
Screening COc1ccc(Nc2oc(COc3cccc(C)c3)nc2C#N)cc1 returned LASV entry inh 11µM, CHX counter 60, FMDV antiviral inactive, Marburg entry inh inconclusive, Shiga toxin inh 76 and HCV inhibitor inconclusive.
For CC(C)c1ccccc1-n1c(SCC(=O)c2ccc3c(c2)NC(=O)CO3)nc2ccccc2c1=O the results were LASV entry inh inconclusive, CHX counter inactive, FMDV antiviral inconclusive, Marburg entry inh inconclusive, Shiga toxin inh inactive and HCV inhibitor 12.6µM.
Cc1scc(C(=O)N/N=C/c2ccc([N+](=O)[O-])o2)c1C was read as CHX counter inactive and Shiga toxin inh inactive.

Assay outcomes deposited in PubChem BioAssay by National Center for Advancing Translational Sciences (NCATS).
